These results are taken from PubChem BioAssay.

Molecules are shown by their SMILES. Active and inactive are the calls of the source. Unless noted, no rule for the calls is given here.

Assay [1] is described as follows: HepG2 liver cancer cell viability effects, profiling panel, resazurin fluorescence, 24 h, PK04 Diversity Set (AID 1172). The conditions noted are these: higher = more signal.
A short description of assay [2]: basal S. cerevisiae growth modulation, no modifier, primary screen, OD600, strain BY4716, 24 h, basal condition (AID 1173). The conditions noted are these: OD600, 24 h, higher = more signal, called active from +8 up or from −8 down.
A short description of assay [3]: MM1S myeloma cell viability, profiling panel, resazurin fluorescence, basal, 24 h, PK04 Diversity Set (AID 1174).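 Also: MM1S multiple myeloma cell line.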 Particulars: higher = more signal, called active from +8 up or from −8 down.
Assay [4] has as its target Dihydroorotate dehydrogenase (quinone), mitochondrial (Plasmodium falciparum (isolate 3D7)) (UniProt Q08210). Description: PfDHODH enzyme inhibitors, primary screen, biochemical, C-terminal His tag, absorbance 600 nm (AID 1175).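 Also: recombinant parasite enzyme with a five histidine tag at its C terminus.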 The conditions noted are these: DCIP absorbance 600 nm, higher = more signal, called active from +8 up or from −8 down.
Assay [5] can be described thus: P. aeruginosa biofilm formation inhibitors, primary screen, strain PAO1, LB-PBS medium, absorbance 600 nm (AID 1176). Particulars: P. aeruginosa PAO1 growth/biofilm, A600, 12 h; higher = more signal.
A short description of assay [6]: S. cerevisiae RM11-1a growth modifiers, primary screen, strain RM11-1a, OD600, basal, 24 h (AID 1177).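 Also: cultures grown under basal conditions with no added stressor.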 The conditions noted are these: OD600, 24 h, higher = more signal, called active from +8 up or from −8 down.
Assay [7] is described as follows: E. coli acrAB mutant growth effects, primary screen, E. coli filamentation inducers, strain DRC39, OD650, 24 h (AID 1178).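 Also: growth measured as culture turbidity by optical density at 650 nm.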 The conditions noted are these: higher = more signal, called active from +8 up or from −8 down.
Assay [8] can be described thus: E. coli acrAB mutant growth effects, primary screen, E. coli filamentation inducers, strain DRC39, OD650, 48 h (AID 1179).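 Also: screen aims at cell division blockers that make cells filament.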 The conditions noted are these: E. coli DRC39 delta-acrAB growth, higher = more signal, called active from +8 up or from −8 down.
The nature of assay [9]: RPMI8226 myeloma cell viability, profiling panel, resazurin fluorescence, basal, 24 h, PK04 Diversity Set (AID 1180).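 Also: RPMI8826 multiple myeloma cell line at 5000 cells per well.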 The conditions noted are these: higher = more signal.
Assay [10] addresses E3 ubiquitin-protein ligase XIAP (Homo sapiens) (UniProt P98170). Description: XIAP binders, primary screen, biophysical, small-molecule microarray, fluorescence 635 nm (AID 1181).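 Also: score merges 667 nm emission and signal to noise over triplicate slides.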 Particulars: small-molecule microarray binding, higher = more signal.
For assay [11], the system named is XIP peptide (Xip251-270) binding. Description: small-molecule binders of XIP peptide, primary screen, biochemical, small-molecule microarray, fluorescence 635/667 nm, 0.1 µg/mL protein (AID 1182). Particulars: fluorescent protein binding, 635 nm, higher = more signal, called active from +8 up or from −8 down.
A further assay has as its system XIP peptide (Xip251-270). Description: small-molecule binders of XIP peptide, primary screen, biochemical, small-molecule microarray, fluorescence 635/667 nm, 0.5 µg/mL protein (AID 1183). The conditions noted are these: small-molecule microarray binding, fluorescence 635 nm; higher = more signal.
A short description of assay [12]: Plasmodium falciparum growth inhibition, primary screen, strain 3D7, DAPI fluorescence, 100 nL (AID 1184).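 Also: parasites grown inside human red blood cells in medium with human serum.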 The conditions noted are these: P. falciparum 3D7 growth, 3 d, higher = more signal.
Assay [13] addresses Homeobox protein Hox-A13 (Mus musculus) (UniProt Q62424). The experiment in a line: inhibitors of HoxA13-DNA binding, primary screen, biochemical, fluorescence polarization, labeled oligonucleotide (AID 1185). Particulars: 15 min, higher = more signal, called active from +8 up or from −8 down.
The nature of assay [14]: inhibitors of hydroxyurea-induced Chk1 phosphorylation, primary screen, imaging, HeLa, phospho-Chk1 antibody, percent positive cells (AID 1186). The conditions noted are these: hydroxyurea-induced phospho-Chk1 immunofluorescence imaging, higher = more signal.
Assay [15] can be described thus: inhibitors of hydroxyurea-induced Chk1 phosphorylation, primary screen, imaging, HeLa, phospho-Chk1 nuclear intensity (AID 1187). Particulars: hydroxyurea-induced phospho-Chk1 immunofluorescence imaging, higher = more signal.

E3 ubiquitin-protein ligase XIAP (Homo sapiens), sequence (P98170 whole entry, looked up): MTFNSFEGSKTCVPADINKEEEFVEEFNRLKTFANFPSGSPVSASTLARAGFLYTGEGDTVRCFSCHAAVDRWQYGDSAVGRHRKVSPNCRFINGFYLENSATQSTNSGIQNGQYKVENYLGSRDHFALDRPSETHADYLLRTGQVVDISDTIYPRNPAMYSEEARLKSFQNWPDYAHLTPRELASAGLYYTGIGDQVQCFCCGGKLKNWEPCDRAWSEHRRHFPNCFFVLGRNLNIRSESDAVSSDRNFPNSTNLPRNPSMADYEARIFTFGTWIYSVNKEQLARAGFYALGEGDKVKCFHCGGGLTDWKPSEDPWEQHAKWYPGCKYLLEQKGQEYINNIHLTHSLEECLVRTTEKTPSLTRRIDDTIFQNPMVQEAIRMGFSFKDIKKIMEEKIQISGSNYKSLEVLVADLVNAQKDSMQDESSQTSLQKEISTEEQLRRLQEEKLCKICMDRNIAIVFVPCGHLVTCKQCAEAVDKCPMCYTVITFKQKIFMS
Homeobox protein Hox-A13 (Mus musculus), sequence (Q62424 whole entry, looked up): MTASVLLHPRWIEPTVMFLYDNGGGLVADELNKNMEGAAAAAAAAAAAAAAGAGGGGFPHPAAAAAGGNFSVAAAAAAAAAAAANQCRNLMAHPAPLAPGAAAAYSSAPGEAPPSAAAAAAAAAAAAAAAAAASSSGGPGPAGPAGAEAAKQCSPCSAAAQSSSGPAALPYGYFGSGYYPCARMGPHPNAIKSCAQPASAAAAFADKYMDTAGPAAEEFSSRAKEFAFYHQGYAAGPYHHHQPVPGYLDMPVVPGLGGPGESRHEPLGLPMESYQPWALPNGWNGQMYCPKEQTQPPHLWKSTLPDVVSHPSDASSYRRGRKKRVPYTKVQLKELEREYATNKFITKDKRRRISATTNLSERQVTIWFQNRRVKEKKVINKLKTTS
Dihydroorotate dehydrogenase (quinone), mitochondrial (Plasmodium falciparum (isolate 3D7)), sequence (Q08210 whole entry, looked up): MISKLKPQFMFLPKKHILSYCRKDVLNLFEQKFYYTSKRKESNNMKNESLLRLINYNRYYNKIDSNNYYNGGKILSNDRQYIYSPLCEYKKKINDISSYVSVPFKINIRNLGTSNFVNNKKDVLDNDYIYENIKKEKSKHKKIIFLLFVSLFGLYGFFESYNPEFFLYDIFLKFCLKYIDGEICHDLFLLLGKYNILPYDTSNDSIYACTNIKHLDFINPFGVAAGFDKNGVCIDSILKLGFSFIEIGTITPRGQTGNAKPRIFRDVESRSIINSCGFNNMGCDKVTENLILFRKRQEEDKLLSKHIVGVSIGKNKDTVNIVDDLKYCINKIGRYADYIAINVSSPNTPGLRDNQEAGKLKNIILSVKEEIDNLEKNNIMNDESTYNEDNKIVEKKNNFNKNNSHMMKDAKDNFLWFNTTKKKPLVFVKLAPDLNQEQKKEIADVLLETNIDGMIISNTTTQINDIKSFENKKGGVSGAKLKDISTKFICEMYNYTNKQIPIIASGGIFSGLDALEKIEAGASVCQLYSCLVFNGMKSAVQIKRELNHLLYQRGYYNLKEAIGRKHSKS

Consider `C=C(C(=O)CC[C@H](OC(=O)c1cccnc1)c1ccccc1OCCO)C(C)C`, for which the z-score in [1] was 0.3; in [2] it was -0.993 (inactive); in assay [3], -1.5 (inactive); in assay [5], 0.686 (inactive); in [6] it was -0.237 (inactive); in [7] it was 0.283 (inactive). For the same compound, the z-score was 0.237 (inactive) in assay [8]; -2.14 in assay [9]; -2.3 in assay [12]; -4.71 (inactive) in assay [13]; 0.321 (inactive) in assay [14]; 0.0728 (inactive) in assay [15]. The composite z-score in [4] is -0.429 (inactive); in assay [10], -0.0994; in assay [11] it was 0.698 (inactive); with XIP peptide (Xip251-270), 0.564.

As to `CCCNC(=O)[C@@]1(C)c2ccccc2C(=O)N(C(C)C)[C@H]1c1ccc(CO)cc1`, the z-score was 0.241 in assay [1]; -0.619 (inactive) in assay [2]; 0.148 (inactive) in assay [3]; 0.332 (inactive) in assay [5]; -0.531 (inactive) in [6]; -0.252 (inactive) in assay [7]. Also, the z-score in [8] is -0.516 (inactive); in assay [9] it was 0.0567; in assay [12], -1.46; in [13] it was -3.3 (inactive); in [14], -0.017 (inactive); in [15], -0.211 (inactive). Moreover, the composite z-score in assay [4] is -0.44 (inactive); in assay [10] it was -0.0553; in [11] it was -0.358 (inactive); in the assay with XIP peptide (Xip251-270), -0.395.

Regarding `C=C[C@H](C)[C@H](OC(=O)Nc1ccc(OC)cc1)c1ccc(O)c2ccccc12`, the z-score in [1] was -0.475; in assay [2], -18.5 (active); in [3] it was -2.68 (inactive); in [5] it was 0.908 (inactive); in assay [6], -17 (active); in assay [7] it was 0.405 (inactive). Further, the z-score in assay [8] was -0.0111 (inactive); in assay [9] it was -2.21; in assay [12] it was -0.767; in assay [13] it was -4.27 (inactive); in assay [14], -0.33 (inactive); in assay [15] it was -0.382 (inactive). In addition, the composite z-score was -1.79 (inactive) in assay [4], -0.003 in assay [10], 0.79 (inactive) in assay [11] and -0.147 in the assay with XIP peptide (Xip251-270).

Regarding `CCN(CC)c1ccc(N2CC=CC34O[C@@H]5/C=C\CCCOC(=O)C5[C@H]3C(=O)N(CCCO)[C@@H]4C2=O)cc1` (some centres undefined), the z-score was 0.434 in [1]; 0.993 (inactive) in [2]; 0.481 (inactive) in assay [3]; 0.053 (inactive) in [5]; -0.767 (inactive) in assay [6]; -0.438 (inactive) in [7]. For the same compound, the z-score is -0.322 (inactive) in assay [8]; 0.566 in assay [9]; 0.404 in assay [12]; -6.09 (inactive) in assay [13]; -0.343 (inactive) in [14]; 0.121 (inactive) in assay [15]. Also, the composite z-score in assay [4] is -0.423 (inactive); in assay [10], 0.559; in assay [11] it was 0.828 (inactive); in the assay on XIP peptide (Xip251-270), 0.828.

Turning to `COC(=O)[C@@]1(Cc2ccc(F)cc2)[C@H]2c3cc(C(=O)N(C)C)n(CCc4c[nH]c5ccc(OC)cc45)c3C[C@H]2CN1C(=O)c1ccccc1`, the z-score in assay [1] was -0.643; in [2], 0.971 (inactive); in assay [3], -2 (inactive); in assay [5], 4.65 (inactive); in assay [6], 0.679 (inactive); in [7], -0.562 (inactive). Moreover, the z-score was -0.681 (inactive) in assay [8]; -1.59 in assay [9]; -1.52 in [12]; -0.694 (inactive) in [13]; 0.737 (inactive) in [14]; 0.0892 (inactive) in assay [15]. For the same compound, the composite z-score in assay [4] was -2.26 (inactive); in [10], 0.326; in assay [11], 0.661 (inactive); in the assay on XIP peptide (Xip251-270) it was -0.21.

In the case of `[N-]=[N+]=Nc1ccccc1C[C@]1(C(=O)N2CCCCC2)N=C(c2ccc(OCCCO)cc2)O[C@H]1c1ccccc1N=[N+]=[N-]`, the z-score in assay [1] is -0.776; in assay [2] it was -0.254 (inactive); in assay [3], -3.52 (inactive); in assay [5] it was 1.07 (inactive); in assay [6] it was 0.975 (inactive); in [7], -0.125 (inactive). Further, the z-score is -0.319 (inactive) in [8]; -4.29 in assay [9]; -2.34 in [12]; -1.63 (inactive) in [13]; -0.0268 (inactive) in [14]; 0.205 (inactive) in assay [15]. Also, the composite z-score in [4] is 0.584 (inactive); in assay [10], 0.0727; in assay [11], 1.01 (inactive); in the assay with XIP peptide (Xip251-270), 0.659.

`CC(C)C(=C=CC[C@H](O)c1ccccc1OCCO)CCO`: the z-score in assay [1] was -0.457; in assay [2] it was -1.39 (inactive); in [3], -0.0976 (inactive); in assay [5], 1.17 (inactive); in assay [6], 0.0589 (inactive); in assay [7], -0.235 (inactive). Besides, the z-score in assay [8] is -0.153 (inactive); in assay [9] it was 0.217; in assay [12] it was -0.305; in assay [13], -3.12 (inactive); in assay [14] it was -0.106 (inactive); in [15] it was 0.0237 (inactive). For the same compound, the composite z-score in assay [4] was -0.757 (inactive); in [10], -0.23; in [11], -0.393 (inactive); in the assay on XIP peptide (Xip251-270), 0.81.

With `[N-]=[N+]=Nc1ccccc1[C@@H]1OC(c2ccc(OCCCO)cc2)=N[C@]1(CCS(=O)(=O)c1ccccc1)C(=O)O`, the z-score in assay [1] was 0.97; in assay [2] it was -0.14 (inactive); in assay [3], -0.3 (inactive); in assay [5], -0.884 (inactive); in assay [6], 0.82 (inactive); in assay [7], 0.277 (inactive). For the same compound, the z-score in assay [8] was 0.82 (inactive); in assay [9], 0.205; in [12], -1.19; in assay [13], -4.69 (inactive); in assay [14], -0.273 (inactive); in assay [15] it was -0.0293 (inactive). In addition, the composite z-score in assay [4] is -23.4 (active); in assay [10] it was 0.125; in [11] it was 0.97 (inactive); in the assay with XIP peptide (Xip251-270), 0.727.

Take `C[C@]1(C(=O)NCC(F)(F)F)c2ccccc2C(=O)N(Cc2cc(F)cc(C(F)(F)F)c2)[C@H]1c1ccc(CO)cc1`: the z-score is 0.378 in assay [1]; -0.459 (inactive) in assay [2]; -0.191 (inactive) in assay [3]; 1.32 (inactive) in assay [5]; -0.401 (inactive) in assay [6]; -0.0567 (inactive) in assay [7]. Moreover, the z-score is -0.376 (inactive) in assay [8]; 0.532 in [9]; -1.31 in assay [12]; -3.68 (inactive) in [13]; 0.305 (inactive) in assay [14]; 0.388 (inactive) in [15]. Besides, the composite z-score in assay [4] was -0.191 (inactive); in assay [10], -0.0884; in assay [11], 0.362 (inactive); with XIP peptide (Xip251-270), 0.473.
